Sa helicase inh – S. aureus DNA helicase inhibition | 120,000 tested, 0.05% active | inhibition, % (test concentration not listed) | purified S. aureus helicase, fluorescence unwinding assay; in the data active means inhibition above about 25%, passing the limit was not always enough;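 further: 0% = mean of negative control wells and 100% = mean of positive control wells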
HCMV NEC inh – cytomegalovirus nuclear egress complex inhibition | HTRF UL50-UL53 interaction, normalized percent inhibition | inhibition, % (concentration not given with the values) | 190,000 tested, 0.15% active; in the data active means inhibition above about 27%, passing the limit was not always enough
Sa growth 42C – blocks Staphylococcus aureus growth; AID 720641; 170,000 tested, 0.53% active; relative growth, % (test concentration not listed); S. aureus RN4220 growth, OD600, 20 h, 42 °C; active compounds read low;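 active means relative growth at most 50% at the other temperature and 20+ points below 30 °C, or under 10% at both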
Starred values were filed as active, the others as inactive. The full list was thinned out, with hits kept by preference.

For COC(=O)C1=C(C)N=c2s/c(=C\c3cccc([N+](=O)[O-])c3)c(=O)n2C1c1ccc(OC)c(OC)c1 (stereo unspecified) the results were HCMV NEC inh -29.
CCC(c1nnc(SCC(=O)NCC(C)C)o1)N(C)C (stereo unspecified) was read as Sa helicase inh -6, HCMV NEC inh -16 and Sa growth 42C 98.
Screening COc1cccc(OC)c1C(=O)N[C@@H]1C(=O)N2[C@@H]1SC(C)(C)[C@@H]2C(=O)O returned HCMV NEC inh -16 and Sa growth 42C -0.7*.
`O=S(=O)(c1ccccc1)c1ccc(O)cc1` gave Sa helicase inh 5, HCMV NEC inh -32 and Sa growth 42C 112.
Screening Cc1c(C(=O)O)oc2c1-c1[nH]ncc1CC2 returned Sa helicase inh 10, HCMV NEC inh 61* and Sa growth 42C 100.
Cc1ccc2c(=O)c(C(=O)c3ccccc3)cn(CC(=O)Nc3ccccc3)c2n1 was read as Sa growth 42C 99.
For Oc1ccc2ccccc2c1C=Nc1c(F)c(F)c(F)c(F)c1F the results were Sa helicase inh -18, HCMV NEC inh -25 and Sa growth 42C 123.
For CCOc1c(OC)cc(/C=C2/C(=O)N(c3ccc(S(N)(=O)=O)cc3)N=C2C)cc1[N+](=O)[O-] the results were HCMV NEC inh -10.
For O=S(=O)(Nc1ccc(O)c2ccccc12)c1ccccc1 the results were Sa helicase inh 2, HCMV NEC inh -18 and Sa growth 42C 5.0*.
Screening CC(NC(=O)CSc1nnc(-c2ccncc2)o1)c1nc2ccccc2[nH]1 (stereo unspecified) returned HCMV NEC inh -24.
`Cc1occc1C(=O)N=Nc1c(O)n(Cc2ccccc2Cl)c2ccccc12` gave Sa helicase inh -11, HCMV NEC inh -11 and Sa growth 42C 106.
CCOC(=O)Cc1csc(NC(=O)CSc2nc3c(C)c(C)ccc3cc2C#N)n1 was read as Sa helicase inh 5, HCMV NEC inh -11 and Sa growth 42C 103.
Cc1cc2ccccn2c1C(=O)Nc1ccccc1 was read as Sa helicase inh -4, HCMV NEC inh -7 and Sa growth 42C 87.
Screening CCN(C(=O)COC(=O)CSc1nc2ccccc2n1Cc1ccccc1)c1ccccc1 returned HCMV NEC inh -9.
`O=C1CCCN1c1ccc(S(=O)(=O)Nc2ccc3oc4c(c3c2)CCCC4)cc1` gave Sa helicase inh 6, HCMV NEC inh 6 and Sa growth 42C 115.
`CCn1cc(S(=O)(=O)c2ccc(C)cc2)c(=O)c2cc(F)c(N3CCOCC3)cc21` gave Sa helicase inh -8 and Sa growth 42C 77.
For Cc1[nH]n(-c2ccccc2)c(=O)c1N=O the results were Sa helicase inh 0, HCMV NEC inh 38* and Sa growth 42C 104.
Screening O=C(/C=C/c1ccc2c(c1)OCO2)Nc1ccc(S(=O)(=O)N2CCCCC2c2cccnc2)cc1 (stereo unspecified) returned Sa helicase inh 8, HCMV NEC inh -6 and Sa growth 42C 103.
Screening CCN(CC(=O)NCc1cccs1)C(=O)c1cccc(S(=O)(=O)N(CC)CC)c1 returned Sa helicase inh -9, HCMV NEC inh -29 and Sa growth 42C 87.
Screening COc1ccc(C(=O)N2c3ccccc3N3C(c4c(C)cc(C)cc4C)=NON23)cc1 returned Sa helicase inh 9 and Sa growth 42C 86.
For CCn1cc(C(=O)O)c(=O)c2cc(F)c(N3CCN(C(=S)NC(=O)c4c(-c5ccccc5)noc4C)CC3)cc21 the results were Sa helicase inh 5, HCMV NEC inh -8 and Sa growth 42C 2.0*.
`COc1cccc(OC)c1/C(O)=C(\C#N)c1nc2ccccc2s1` gave Sa helicase inh 1, HCMV NEC inh -24 and Sa growth 42C 1.4*.
Screening O=C(Cc1csc2nc(-c3ccccc3)cn12)N1CCc2ccccc21 returned Sa helicase inh 8, HCMV NEC inh 2 and Sa growth 42C 105.
`Cc1ccc(NC(=O)c2cccc(S(C)(=O)=O)c2)cc1` gave Sa helicase inh -13, HCMV NEC inh 12 and Sa growth 42C 99.
For C/C(N)=C(/C#N)C(=O)CSc1nnc(Cc2cccc3ccccc23)n1N the results were Sa helicase inh 3, HCMV NEC inh 3 and Sa growth 42C 98.
Screening O=C(Oc1cccc2cccnc12)c1ccccc1F returned Sa helicase inh 9, HCMV NEC inh -13 and Sa growth 42C 0.8*.
CN(C)CC1COc2ccccc2C1=O (stereo unspecified) was read as HCMV NEC inh -18 and Sa growth 42C -0.4*.
For CC(=O)Nc1ccc(S(=O)(=O)N2CC(C)OC(C)C2)cc1 (stereo unspecified) the results were Sa helicase inh 2 and Sa growth 42C 92.
Screening O=C(O)c1ccc2c(c1)C1C=CCC1C(c1cccc3ccccc13)N2 (stereo unspecified) returned HCMV NEC inh 35*.
Screening Cc1c(-c2ccccc2)cc2ccccn12 returned Sa helicase inh -18, HCMV NEC inh -45 and Sa growth 42C 4.3*.
Screening CC(=O)Oc1ccc(-n2c(C)cc(/C=C3\C(=O)NC(=S)N(c4ccccc4)C3=O)c2C)cc1 returned HCMV NEC inh -25.
For COC(=O)c1ccc2c(c1)C1C=CCC1C(c1cccc3ccccc13)N2 (stereo unspecified) the results were HCMV NEC inh -24.
O=C(/C=C/c1ccc(F)cc1)Oc1cc(Cl)c[nH]c1=O was read as Sa helicase inh -6.
`CC1COc2c(F)c(F)cc3c(=O)c(C(=O)O)cn1c23` (stereo unspecified) gave Sa helicase inh 18 and HCMV NEC inh -11.
`Cc1ccc(-n2c(-c3cccc(C)c3)nc3c(cnn3-c3ccccc3)c2=O)cc1` gave HCMV NEC inh 7 and Sa growth 42C 93.
CC(Nc1nc(C(C)(C)C)cs1)=C(C#N)C#N was read as Sa helicase inh 7, HCMV NEC inh -19 and Sa growth 42C 4.2*.
Screening Cc1cc(C)n(-c2nc(NC(C)C)nc(NC(C)C)n2)n1 returned Sa helicase inh 7, HCMV NEC inh 8 and Sa growth 42C -0.4*.
CCCNc1nc2nc3ccc(C)cn3c(=O)c2cc1C(N)=O was read as Sa helicase inh 23, HCMV NEC inh -134 and Sa growth 42C 100.
`COCCN1COc2c(cc(Cl)c3cccnc23)C1` gave Sa helicase inh 12, HCMV NEC inh -88 and Sa growth 42C 0.9*.
CC(=O)Nc1ccc(F)cc1NC=C(C#N)C#N was read as Sa helicase inh -9, HCMV NEC inh -2 and Sa growth 42C 85.
Screening COc1cc(/C=C2\C(=O)N(c3ccc(S(N)(=O)=O)cc3)N=C2C)cc(Cl)c1OCc1ccccc1 returned HCMV NEC inh 61*.
For S=C(NCCSc1ccc(Cl)cc1)Nc1cccc(Cl)c1 the results were Sa helicase inh 12 and Sa growth 42C 2.
Screening c1cncc(CNc2c3c(nc4ccccc24)CCC3)c1 returned Sa helicase inh 5, HCMV NEC inh -13 and Sa growth 42C 99.
For CNC(=O)c1cn2c3c(ccc(Cl)c3c1=O)OC(C)C2 (stereo unspecified) the results were Sa helicase inh 5, HCMV NEC inh 50* and Sa growth 42C 101.
Screening COc1ccc(S(N)(=O)=O)cc1-c1nnc2c3ccccc3c(C)nn12 returned Sa helicase inh -5 and Sa growth 42C 62.
For CCOC(=O)CCc1c(C)c2cc(Cl)c(OCC(N)=O)cc2oc1=O the results were Sa helicase inh 8, HCMV NEC inh -18 and Sa growth 42C 108.
COc1ccc2[nH]c(C)cc(=S)c2c1 was read as Sa helicase inh 12 and Sa growth 42C 83.
For Cc1cc(C)cc(NC(=O)c2oc3c(c2C)-c2[nH]ncc2CC3)c1 the results were Sa helicase inh 14 and Sa growth 42C 44.
For CC1=C(C(=O)OCc2ccccc2)C2(O)C(=O)c3ccccc3C2(O)N1 (stereo unspecified) the results were Sa helicase inh -14, HCMV NEC inh 66* and Sa growth 42C 90.
